“And” between values parts separate entries of the source, which are not always exact repeats. Equal values may be shown once. Records with an inconclusive call do not appear. Unmarked numbers belong to inactive results. The source made the active and inactive calls. Calls follow the shape of the dose curve; as a rule, active = well fitted curve in either direction with a large enough effect; inconclusive = small, poorly fitted or top-dose-only effect; inactive = no such curve, though single readings can be large or run the other way.
These compounds were tested against Lysosomal alpha-glucosidase (Homo sapiens) (UniProt P10253) (assay: Confirmation of Inhibitors and Activators of Human alpha-Glucosidase From Spleen Homogenate). Conditions: alpha-glucosidase enzyme activity; series mostly up to 60.5 µM; activity change, both directions: at the top concentration.
Outline: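 Compounds titrated against spleen-homogenate alpha-glucosidase, pH 5.0, 1 mM 4-MU-glucoside substrate, 37 C for 40 min. Fluorescence after pH 10 stop, normalised to no-enzyme and enzyme controls; Hill-equation AC50.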
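For Potency in this document: fluorescence of 4-methylumbelliferone released from a fluorogenic glucopyranoside substrate at pH 5.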
For activity change, both directions in this document: 0% is about no effect.
Potency is read from the fitted curve at half-maximal effect.

| SMILES | activity change, both directions | Potency |
| --- | --- | --- |
| COc1ccc(CCn2cc(C#N)c(=O)[nH]c2=O)cc1OC | -2.91% [at 31.5 µM] | – |
| O=C(CC(c1ccccc1)c1cc(Br)ccc1O)NCCN1CCOCC1 (stereo unspecified) | 4.56% [at 31.5 µM] | – |
| COc1ccc(CCn2c(=S)[nH]c(=O)c3[nH]cnc32)cc1OC | -2.31% | – |
| C(=C/c1nccc2c1[nH]c1ccccc12)/c1ccc2c(c1)OCO2 | 22.5% | – |
| Cc1cccc(S(=O)(=O)c2c(N)n(-c3ccccc3)c3nc4ccccc4nc23)c1 | 12.7% [at 31.5 µM] | – |
| COc1cc(-c2cc(N3C(=O)Nc4ccccc4N3O)n[nH]2)cc(OC)c1OC | -4.58% [at 31.5 µM] | – |
| CC(=O)c1ccc(N2CCN(S(=O)(=O)c3ccc4[nH]c(=O)[nH]c4c3)CC2)cc1 | 0.795% | – |
| COc1ccc(-c2cc(=O)c(C(=O)c3ccc(C)cc3)n[nH]2)cc1 | 0.947% [at 31.5 µM] | – |
| O=C(O)c1c(-c2ccccc2)c2oc3ccccc3c2[nH]c1=O | 5.29% [at 31.5 µM] | – |
| C[C@@H](NC(=O)c1nc[nH]c1C(=O)N[C@@H](Cc1ccccc1)C(=O)OC(C)(C)C)c1ccccc1 | -2.65% | – |
| COc1cc(CN2CCC(CO)(Cc3cccc(C(F)(F)F)c3)CC2)ccc1F | -3.98% | – |
| CCNc1sc(C(=O)c2cccs2)c(N)c1-c1nc2ccccc2s1 | 4.26% | – |
| CC(C)Cn1c(SCC(=O)N2CCCCC2)nc2ccccc2c1=O | -2.36% [at 31.5 µM] | – |
| CC1CC(C)CN(CC(=O)N2c3ccccc3CCc3ccccc32)C1 (stereo unspecified) | -1.9% | – |
| CCCN1CNc2c(c(=O)[nH]c(=S)n2CCC(C)C)C1 | -14.7% | – |
| CC(C)CNc1c(N)n(CC(C)C)c(=O)[nH]c1=O | 0.596% [at 31.5 µM] | – |
| COC(=O)c1c(NC(=O)Cn2nc(C(F)F)cc2C(F)F)sc(C)c1C | -0.366% [at 31.5 µM] | – |
| CN1CC=C2C(C#N)=C(N)C(C#N)(C#N)[C@H](c3cccc(Cl)c3)C2C1 (stereo partly specified) | 3.84% [at 31.5 µM] | – |

| SMILES | activity change, both directions | Potency |
| --- | --- | --- |
| O=C(CCc1cccc(S(=O)(=O)N2CCOCC2)c1)NN=C1c2ccccc2-c2ccccc21 | -5.44% | – |
| O=S(=O)(c1ccccc1F)N1CCOCC1 | -1.74% | – |
| O=c1[nH]cc(C#Cc2ccccc2)c2ncncc12 | -10.9% | – |
| COc1cccc2cc(-c3nc(-c4ccccc4)c(C)s3)c(=O)oc12 | -10.2% | – |
| Cc1csc(-c2cc3ccccc3oc2=O)n1 | – | 31.6 µM (active) |
| COc1ccc(C#Cc2cnc(Cl)c3cncnc23)cc1OC | 2.33% | – |
| Cc1cnc(C(=O)Nc2cc(S(=O)(=O)N3CCOCC3)ccc2N2CCN(C)CC2)cn1 | -28% | – |
| CCCN1CNc2c(c(=O)[nH]c(=S)n2CCc2cc(Cl)ccc2Cl)C1 | – | 14.1 µM (active) |
| N#Cc1c(-c2ccc(F)cc2)cc(-c2cccnc2)nc1N | 8.93% | – |
| Cc1sc(-c2cc3ccccc3oc2=O)nc1-c1ccc(Cl)cc1 | 11% | – |
| CCCN1CNc2c(c(=O)[nH]c(=S)n2CCc2ccccc2Cl)C1 | – | 15.8 µM (active) |
| COc1ccc(S(=O)(=O)N2CCOCC2)cc1 | 1.25% | – |
| N#Cc1ccc(N2CCN(S(=O)(=O)c3ccc4c(c3)CC(=O)N4)CC2)cc1 | – | 1.16 µM [inhibitor] (active) |
| CC(=O)c1ccc(N2CCN(S(=O)(=O)c3ccc4[nH]c(=O)oc4c3)CC2)cc1 | -0.981% | – |
| Clc1ccc(Nc2ncnc3ccc(Br)cc23)cc1 | 1.29% [at 31.5 µM] | – |
| CC(=O)c1ccc(N2CCN(S(=O)(=O)c3ccc4c(c3)CC(C)N4C(C)=O)CC2)cc1 (stereo unspecified) | -2.72% | – |
| CCCN1CNc2c(c(=O)[nH]c(=S)n2CCc2ccc(OC)c(OC)c2)C1 | – | 11.2 µM (active) and 15.8 µM (active) |
| Cc1cccc2cc3c(NC(=O)c4ccccn4)nn(C)c3nc12 | 3.35% [at 31.5 µM] | – |
